Source: PubChem (several laboratories)
Myeloid diff 2 = promotes myeloid progenitor differentiation; ER-HoxA9 myeloid progenitors, lysozyme-GFP differentiation, flow cytometry; calls only at 10 µM; 1% of 360,000 active; AID 624256;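 active = normalized GFP-positive differentiation at or above the plate's own cutoff, the solvent-only control mean plus 3 SD; inconclusive = no clear call, values can overlap the other calls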;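 also: cells exposed to compound for four days before flow analysis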
NOD2-RIPK2 inh = NOD2-RIPK2 protein interaction inhibition. inhibition, % at 4.98 µM. CHO BLA complementation NOD2-RIPK2, CCF4 ratio. O43353. AID 624267. 0.38% of 360,000 active; in the data active = inhibition above about 21%
TLR4-MyD88 BLA = TLR4-MyD88 interaction inhibition in cells | AID 861 | inhibition, % at 8.4 µM | O00206+Q99836 | 0.18% of 200,000 active | HeLa CL3-4 TLR4/MyD88 BLA complementation, FRET ratio; in the data active = inhibition above about 25%
TLR9-MyD88 inh = TLR9-MyD88 interaction inhibition; Q9NR96+Q99836; 0.21% of 340,000 active; CHO BLA complementation TLR9-MyD88, CCF4 FRET ratio; inhibition, % at 4.98 µM;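 active = inhibition above the mean over all tested compounds plus 3 SD, cut at about 21% in these data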
TLR9-MyD88 cf = confirmation of human TLR9-MyD88 binding inhibitors | shares compounds with TLR9-MyD88 inh | CHO TLR9/MyD88 BLA complementation, CCF4 FRET ratio | inhibition, % at 4.98 µM | 51% of 680 active | AID 540250;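 active = mean inhibition across three repeats above about 21% taken from the earlier screen, limit read from the data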;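 also: blue over green emission ratio reports constitutive TLR9 MyD88 association via BLA complementation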
BLA counter-1 = counter-screen for TLR9-MyD88 inhibitors: non-selective beta-lactamase inhibitors. 7% of 680 active. shares compounds with TLR9-MyD88 inh. AID 540251. inhibition, % at 4.98 µM. CHO-BLA cells, CCF4 FRET ratio, BLA reporter;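 active = mean inhibition above a 50% cutoff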;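 also: counterscreen of TLR9-MyD88 hits on CMV-driven BLA in CHO-K1 cells; higher means less blue over green ratio so more BLA blockade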
TLR9 CHO tox = CHO cell toxicity counter-screen for TLR9-MyD88 inhibitors; inhibition, % at 4.98 µM; TLR9-MyD88 CHO cells cytotoxicity, luminescence; 39% of 680 active; shares compounds with TLR9-MyD88 inh; in the data active = inhibition above about 11%
NOD2 RIPK2 conf = confirmation of human NOD2-RIPK2 interaction inhibitors; shares compounds with NOD2-RIPK2 inh; AID 624370; inhibition, % at 4.98 µM; CHO cells, NOD2-RIPK2 BLA complementation, CCF4 FRET; 70% of 1,200 active;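 active = mean inhibition across replicates above a set limit taken from the earlier primary screen, cut at about 21% in these data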
BLA counter-2 = hits BLA reporter in NOD2-RIPK2 inhibitor counterscreen; shares compounds with NOD2-RIPK2 inh; CHO BLA reporter, CCF4 FRET ratio; inhibition, % at 4.98 µM; 57% of 1,200 active;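 active = mean inhibition above the low-control mean inhibition plus three low-control SD, cut at about 11% in these data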
A number is an active result; - = inactive; ? = inconclusive; . = no result given; + = active, no number. In the library only some 1.5% were active in any assay of this set; here they are far more common.

SMILES	Myeloid diff 2	NOD2-RIPK2 inh	TLR4-MyD88 BLA	TLR9-MyD88 inh	TLR9-MyD88 cf	BLA counter-1	TLR9 CHO tox	NOD2 RIPK2 conf	BLA counter-2
COc1ccc(S(N)(=O)=O)cc1C(=O)NCC(C)(C)N1CCOCC1	-	-	.	-	.	.	.	.	.
COc1ccc(OC)c2c1C(=O)C(Cl)=C(Cl)C2=O	?	85.7	.	45.6	69.9	-	97.4	87.6	33.6
CCCC(=O)OCCNc1cc(Sc2nccn2C)c2nonc2c1[N+](=O)[O-]	?	71	-	53	71	-	97	92	47
COc1ccc(/C=C2\SC(=S)N(CCC(=O)Nc3ccccc3C(=O)O)C2=O)cc1	-	-	.	-	.	.	.	.	.
CCOC(=O)C1=CC[C@@H](c2ccccc2)N(S(=O)(=O)c2ccc(C)cc2)[C@H]1c1ccc(C#N)cc1	-	-	.	.	.	.	.	.	.
CO[C@@H]1CN(C)C(=O)c2ccc(NS(=O)(=O)c3c(C)noc3C)cc2OC[C@@H](C)NC[C@@H]1C	-	-	.	.	.	.	.	.	.
O=C(CN1C(=O)NC2(CCCCCCC2)C1=O)N1CCc2ccccc2C1	-	-	-	-	.	.	.	.	.
COc1ccc(N2CCN(CCCNC(=O)CCC(=O)N3CCOc4ccc(Cl)cc43)CC2)cc1	-	-	.	-	.	.	.	.	.
O=C(Nc1ccc(F)cc1)c1nc(S(=O)(=O)Cc2ccccc2)ncc1Cl	?	92.7	.	36.4	47.8	-	98.6	90.1	43.0
CCc1nc2ccc(C(=O)NC(C)(C)C)cn2c1N(CC)Cc1cccc(Br)c1	-	-	.	.	.	.	.	.	.
Nc1cccc2c1C(=O)N(Cc1cccc(Cl)c1)C2=O	-	35.1	-	21.2	-	-	-	31.9	44.9
Nc1ccc2c3c(cccc13)-c1ccccc1-2	+	67.2	.	61.9	58.5	54.1	-	73.7	80.9
C=CCn1c(Sc2ncc([N+](=O)[O-])s2)n[nH]c1=O	?	63	.	32	44	-	99	77	15
COc1cccc(Nc2nc(C(C)N)cs2)n1 (stereo not given)	-	-	.	.	.	.	.	.	.
CCCCCCSc1ccc(-c2nc3cnccn3c2NCCCC)cc1	+	24.4	.	22.9	47.7	50.1	-	68.0	77.5
O=C(c1ccccc1)c1cc(Cl)ccc1N1C(=O)C=CC1=O	-	58.8	-	33.1	37.5	-	96.3	89.0	22.6
CCOC(=O)c1c(C)nc2sc(C(=O)Nc3ccc(C(C)=O)cc3)c(N)c2c1-c1ccc(OC)cc1	-	25.3	-	22.2	-	-	16.3	49.1	54.5
COC(=O)[C@]12CCCCC=C1N(Cc1ccc(Cl)cc1Cl)C(=O)[C@H](CC(=O)N1CCSCC1)C2	-	-	.	.	.	.	.	.	.
Nc1c(C(=O)N2CCCC2)sc2nc(-c3ccccc3)ccc12	-	34	.	30	32	-	-	52	61
CCCCCCCCN1CC(Cc2cc3ccccc3c3ccccc23)N(c2ccccc2)c2ccccc2C1=O (stereo not given)	-	-	.	.	.	.	.	.	.
O=c1[nH][nH]c2c1[C@H](C1CCCC1)O[C@H](CCc1ccccc1)C2	-	-	.	.	.	.	.	.	.
CC1=C(C(=O)N(C(C)C)C(C)C)CC(CC(=O)NCc2cccc3ccccc23)C(=O)N1Cc1ccccc1 (stereo not given)	-	-	.	.	.	.	.	.	.
CCCC(=O)OCCNc1cc(SCc2ccco2)c2nonc2c1[N+](=O)[O-]	-	-	-	-	.	.	.	.	.
COc1ccc(Br)c(-c2nnc(CS(=O)(=O)c3ccccc3)o2)c1	-	-	.	-	.	.	.	.	.
Cc1cc(C(=O)OCC(=O)NC2CCCCC2C)c2ccccc2n1 (stereo not given)	-	-	.	-	.	.	.	.	.
Clc1ccccc1/C=N/NC1=Nc2cccc3cccc1c23	-	36	-	31	-	-	11	30	29
Nc1c(C(=O)c2ccccc2)sc2nsc(SCCN3CCCC3)c12	+	28.9	.	28.3	21.0	-	-	44.5	46.6
COc1ccc(OC)c(NC(=O)c2nc(S(=O)(=O)Cc3ccccc3)ncc2Cl)c1	?	94.0	.	57.4	53.3	-	98.6	101.7	48.6
